ADAM10 inh: ADAM10 inhibition, QFRET primary screen. O14672. recombinant ADAM10, EDANS/DABCYL FRET peptide cleavage, 3 h. inhibition, % at 7 µM. actives 0.62% (n = 370,000);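 active means inhibition above a per-campaign cutoff equal to the mean of compounds falling between control-based bounds plus 3 SD, cut at about 20% in these data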;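 further: 0% = DMSO wells while the 100% control is not disclosed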
FAS-TE inh: FAS thioesterase (human) inhibition; actives 0.67% (n = 360,000); P49327; inhibition, % at 15 µM; recombinant FAS-TE, OMFH fluorogenic substrate, fluorescence endpoint;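 active means compounds whose normalised, plate-corrected inhibition of enzyme fluorescence in the single-dose primary screen is 50% or more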;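 further: 0% = DMSO with enzyme and 100% = substrate without enzyme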
ADAM17 inh: inhibits human ADAM17. recombinant ADAM17, EDANS/DABCYL FRET peptide cleavage. inhibition, % at 6.95 µM. actives 0.83% (n = 370,000);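 active means inhibition above the mean of compounds lying between control limits plus 3 SD, set per campaign, cut at about 8.5% in these data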;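 further: 0% = DMSO-only wells as the low control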
NR3A LBD binder: NR3A (human) ligand-binding domain modulation; NR3A LBD differential scanning fluorimetry, Tm shift; 0% = protein alone, 100% = glycine-bound protein; actives 2.5% (n = 340,000); AID 1259313; Tm shift relative to glycine control, % at 25 µM;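 active means melting temperature shift of at least 10% of the positive control shift, at one fixed dose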
aDG glyco act: increases alpha dystroglycan glycosylation; AID 624168; Pro5-aDG cells, alpha-DG glycosylation AlphaScreen (IIH6); 0% Pro5, 100% B10-LARGE cell signal; actives 0.22% (n = 360,000); activation, % at 10 µM;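 active means activation of at least 8% versus controls, or a plate z-score of at least 8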;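 further: Pro5 are CHO cells carrying HIG-tagged alpha-DG that lacks glycosylation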
ADAM10 confirm: confirmation of inhibitors of human ADAM10. shares compounds with ADAM10 inh. AID 743208. inhibition, % at 6.95 µM. ADAM10 QFRET peptide cleavage, EDANS fluorescence. actives 1% (n = 2,100);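 active means inhibition above about 20% chosen separately for each screening run, limit read from the data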;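 further: 0% = DMSO wells and 100% = marimastat wells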
ADAM17 counter: counter-screen for ADAM10 exosite inhibitors: inhibitors of human ADAM17; shares compounds with ADAM10 inh; ADAM17 QFRET peptide cleavage, EDANS fluorescence; inhibition, % at 6.95 µM; actives 0.5% (n = 2,100); AID 743214;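 active means mean triplicate inhibition above the solvent-only control wells' mean plus 3 SD, cut at about 12% in these data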;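 further: 0% = DMSO wells and 100% = marimastat wells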
* = called active by the depositor; i = inactive; . = no result shown. The list is not random: actives were taken first. Their share in the collection is about 4%.

SMILES | ADAM10 inh | FAS-TE inh | ADAM17 inh | NR3A LBD binder | aDG glyco act | ADAM10 confirm | ADAM17 counter
O=C(COC(=O)C1CCN(c2ccc(C(F)(F)F)cn2)CC1)Nc1ccc(Cl)cc1 | 26.8* | 30.3 | 7.2 | 24.2* | -0.1 | 8.7 | 4.5
COc1ccc(-c2cn[nH]c2-c2ccc(OCc3ccccc3F)cc2O)cc1OC | 22.5* | -13.7 | 7.8 | 3.6 | -0.1 | 10.3 | 3.6
CCC1NC(=O)c2cc3ccccc3cc2-n2c1nc1cc(C)cc(C)c1c2=O (stereo not given) | -8.3 | -2.1 | -4.5 | . | 0.0 | . | .
OC(c1ccccc1)(c1nc(-c2ccc(Cl)cc2)cs1)C(F)(F)F (stereo not given) | 22.7* | 43.3 | 8.5 | . | 0.2 | 11.2 | 3.4
Cc1ccccc1Cn1cc(S(=O)(=O)CC(=O)Nc2nccs2)c2ccccc21 | 22.9* | 19.5 | 2.4 | -2.5 | 0.8 | 3.7 | 0.3
Cc1cccc(C(=O)Nc2ccc(C(=O)N/N=C/c3cccnc3)cc2)c1 | 3.0 | -4.9 | -3.3 | -7.6 | -0.1 | . | .
COc1ccc(OC)c(CCNC(=O)CCc2nnc3ccc(N4CCCCC4)nn23)c1 | 3.4 | -6.6 | -5.1 | -2.4 | -0.1 | . | .
CSc1nc2cc(Oc3cccc(Cl)c3Cl)c(Cl)cc2[nH]1 | 20.1* | 15.7 | 7.1 | -6.6 | -0.2 | 8.2 | 2.4
Cc1ccc(-c2n[nH]c(=S)n2/N=C/C=C\c2ccccc2[N+](=O)[O-])cc1 | 29.3* | -5.9 | 7.5 | -7.9 | -0.3 | 0.8 | -0.3
COc1ccc(C)cc1NS(=O)(=O)c1ccc(NC(=O)CN(c2cc([N+](=O)[O-])ccc2C)S(C)(=O)=O)cc1 | 23.4* | 32.4 | 9.1* | 20.5* | 1.2 | 5.0 | 1.3
Cc1ccc(C(=S)NCS(=O)(=O)c2ccc(C)cc2)cc1 | 26.4* | 4.2 | 6.7 | 0.7 | 0.0 | 21.4* | 6.6
C[C@H](CCC(=O)OCc1cn(CC(=O)c2ccc(O)cc2)nn1)C1CC[C@H]2[C@@H]3CC[C@@H]4C[C@H](O)CC[C@]4(C)[C@H]3C[C@H](O)[C@]12C (stereo not given in full) | 30.1* | 14.8 | 6.6 | 1.7 | -0.2 | 7.8 | 1.3
CCC(=O)Nc1cccc(NC(=O)c2ccccc2Cl)c1 | -7.3 | -2.8 | -2.3 | -0.1 | 0.0 | . | .
COC(=O)c1cn(N(C)c2ncc(C(F)(F)F)cc2Cl)c(=O)c2ccccc12 | 3.4 | 15.5 | 0.3 | 0.1 | 0.0 | . | .
N#Cc1cccc(-c2csc(C(O)(c3ccccc3)C(F)(F)F)n2)c1 (stereo not given) | 20.4* | 40.1 | 8.1 | . | 0.2 | 4.4 | 1.4
O=C(CCC(=O)N1CCN(S(=O)(=O)c2ccc(Cl)cc2)CC1)Nc1ccc2ccccc2c1 | 22.3* | 26.0 | 6.2 | -4.1 | 0.2 | 4.5 | 1.6
Cc1ccc(S(=O)(=O)N(C)c2ccc(OCC(=O)N3CCCCC3)cc2)cc1 | 4.2 | -1.4 | 6.0 | -0.8 | -0.6 | . | .
COc1ccc(S(=O)(=O)N2CCN(C(=O)c3ccc([N+](=O)[O-])o3)CC2)cc1 | 21.0* | 4.5 | 5.2 | 1.3 | 0.1 | 0.7 | 0.7
O=C(NC(=S)NCc1ccccc1)c1cccc(Cl)c1 | 20.5* | 25.2 | 8.3 | -2.8 | 0.0 | 5.6 | 1.5
Cc1cccc(OCCNC(=O)c2ccc(Oc3ccc(C(F)(F)F)cc3[N+](=O)[O-])cc2)c1 | 25.6* | 19.8 | 0.0 | -7.2 | 0.1 | 6.8 | 1.7
NC(=O)CSc1nnc2ccc(-c3ccc(F)cc3)nn12 | -50.9 | -2.4 | -25.4 | 0.1 | 0.0 | . | .
CCCn1c(C(CO)Nc2nc(-c3cccc(Br)c3)cs2)nc2ccccc21 (stereo not given) | 21.6* | 10.9 | 8.6 | -0.6 | 0.9 | 9.8 | 3.5
O=C(c1ccccc1O)N1N=C(C(F)(F)F)CC1(O)c1ccc([N+](=O)[O-])cc1 (stereo not given) | 26.9* | 29.6 | 5.6 | -1.2 | -0.3 | 1.4 | -0.2
CC(COc1ccc(C(F)(F)F)cc1)CN1CCC(C(O)(c2ccccc2)c2ccccc2)CC1 (stereo not given) | 8.4 | . | 3.7 | . | . | . | .
O=C(N/N=C/c1ccc(N2CCOCC2)s1)c1ccccc1Br | -3.1 | -11.4 | -2.1 | -2.4 | 0.2 | . | .
SMILES | ADAM10 inh | FAS-TE inh | ADAM17 inh | NR3A LBD binder | aDG glyco act | ADAM10 confirm | ADAM17 counter
O=C(/C=C/c1ccc(Cl)cc1Cl)NCCN1CCOCC1 | 2.3 | -1.1 | -1.9 | -1.2 | -0.4 | . | .
Cc1ccc(Sc2ncccc2COC(=O)Nc2c(C)cccc2C)cc1 | 16.4 | 22.4 | 7.0 | 7.3 | 0.4 | . | .
CC(C)NC(=O)c1c(CSc2ccccc2)noc1C(=O)NCc1ccccc1 | 80.6* | 18.5 | 3.8 | -8.3 | 0.3 | 1.4 | 1.0
O=C(CCSc1nnc(-c2ccncc2)o1)Nc1ccc(F)cc1 | -2.1 | -5.1 | -5.2 | -1.3 | 0.0 | . | .
Cc1ccc(C(C(=O)NC2CCCC2)N(C(=O)CNC(=O)c2cccs2)c2cccnc2)o1 (stereo not given) | -1.8 | -0.8 | -0.5 | 0.3 | -0.1 | . | .
CCSc1nc2c(c(=O)[nH]c(=O)n2C)n1C/C=C(/C)Cl | 19.9* | -2.3 | 3.4 | -0.9 | 0.1 | 1.4 | 0.1
Cc1c(C(=O)NCc2ccc(Cl)c(Cl)c2)sc(=O)n1Cc1cccc(F)c1 | 8.7 | 37.5 | 7.6 | . | 0.9 | . | .
Cc1ccc(N=C(NOCc2ccc(Cl)cc2Cl)c2nonc2N)c(C)c1 | 21.1* | 40.8 | 5.3 | . | 0.3 | 6.9 | 1.9
O=C(CSc1nnc(SCc2ccccc2)s1)NNC(=S)Nc1ccccc1 | 23.7* | -4.3 | 8.0 | 6.3 | 0.1 | 0.0 | 0.9
O=C(NCC1CC1)C1(S(=O)(=O)c2ccccc2)CC=CC1 | -4.5 | -11.9 | -3.0 | -2.3 | -0.1 | . | .
COc1ccc(C(=O)Nc2ccccc2C(=O)N2CCOCC2)cc1OC | 20.6* | -3.0 | 2.5 | 1.3 | -0.1 | 1.5 | -0.5
NC(=O)c1ccsc1NC(=O)CS(=O)(=O)c1ccccc1 | 83.7* | -7.0 | -0.8 | -1.8 | -0.7 | -0.3 | 0.0
O=C(Nc1cccc(S(=O)(=O)N2CCCCC2)c1)c1cccs1 | 17.2 | 5.2 | 2.1 | -2.6 | 0.0 | . | .
O=C(O)c1ccc(-c2nc(-c3ccccc3Cl)cs2)cc1 | -42.8 | 0.2 | -11.1 | 1.7 | -0.6 | . | .
CCOc1cc(/C=N/NC(=O)c2cccc([N+](=O)[O-])c2)ccc1OS(=O)(=O)c1ccccc1 | 27.9* | 26.6 | 6.0 | 1.4 | 0.2 | 3.8 | 1.4
CCCCCCSc1ccc(-c2nc3ccc(C)cn3c2NC2CCCCC2)cc1 | -150.6 | 23.1 | -24.6 | -6.0 | 0.3 | . | .
COc1ccccc1NC(=O)Nc1nc(CC(=O)NCc2ccccn2)cs1 | -8.2 | -3.8 | 1.2 | 4.3 | 0.1 | . | .
CC(=O)NN1C(=O)/C(=C\c2ccc(O)cc2)SC1=S | 1.6 | -4.9 | -0.9 | 0.2 | -0.2 | . | .
